Test results reported in PubChem BioAssay AID1645857 (Buhrlage Lab, Dana-Farber Cancer Institute and Novartis …, 2021).
Out of some 47,000 compounds screened, about 1,400 (3%) were called active. Rule as the data show it: active = inhibition above about 30%; inactive = the rest. The full list was thinned out, with actives kept by preference.

Biological target: Ubiquitin carboxyl-terminal hydrolase 28 (Homo sapiens) (UniProt Q96RU2)
Experiment: inhibitors of human USP28 deubiquitinase (AID 1645857)
Conditions: purified USP28, Ub-rhodamine cleavage fluorescence, 30 min; at 25 µM; stronger effect = higher value

Sequence of Ubiquitin carboxyl-terminal hydrolase 28 (Homo sapiens) (Q96RU2 whole entry, looked up): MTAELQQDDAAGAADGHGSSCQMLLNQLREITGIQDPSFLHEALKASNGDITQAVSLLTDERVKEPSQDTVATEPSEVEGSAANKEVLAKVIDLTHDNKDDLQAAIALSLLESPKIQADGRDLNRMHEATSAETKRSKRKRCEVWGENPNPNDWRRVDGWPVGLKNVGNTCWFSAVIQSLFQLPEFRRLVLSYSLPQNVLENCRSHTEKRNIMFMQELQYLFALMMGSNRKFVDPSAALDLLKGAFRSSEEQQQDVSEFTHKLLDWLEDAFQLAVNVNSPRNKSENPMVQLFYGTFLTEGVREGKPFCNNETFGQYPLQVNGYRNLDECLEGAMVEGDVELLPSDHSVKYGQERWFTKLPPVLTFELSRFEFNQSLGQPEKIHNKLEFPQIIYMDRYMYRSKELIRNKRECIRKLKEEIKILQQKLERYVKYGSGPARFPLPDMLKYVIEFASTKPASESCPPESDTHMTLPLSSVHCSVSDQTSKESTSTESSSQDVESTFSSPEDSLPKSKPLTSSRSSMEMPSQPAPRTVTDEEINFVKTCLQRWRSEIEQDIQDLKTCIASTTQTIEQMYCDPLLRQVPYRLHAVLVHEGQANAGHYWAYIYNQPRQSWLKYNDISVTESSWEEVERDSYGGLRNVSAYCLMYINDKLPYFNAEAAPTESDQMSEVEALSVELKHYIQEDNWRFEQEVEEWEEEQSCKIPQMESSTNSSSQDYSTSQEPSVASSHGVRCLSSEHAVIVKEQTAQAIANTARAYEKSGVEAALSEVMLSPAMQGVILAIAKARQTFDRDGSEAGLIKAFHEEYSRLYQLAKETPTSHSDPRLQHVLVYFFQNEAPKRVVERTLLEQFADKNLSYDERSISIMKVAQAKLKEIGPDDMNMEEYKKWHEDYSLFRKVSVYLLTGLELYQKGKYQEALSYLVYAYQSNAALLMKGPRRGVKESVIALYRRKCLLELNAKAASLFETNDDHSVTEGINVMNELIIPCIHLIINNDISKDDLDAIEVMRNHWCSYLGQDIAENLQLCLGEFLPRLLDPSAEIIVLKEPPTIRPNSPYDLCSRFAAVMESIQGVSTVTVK

Compound	inhibition
CC(=O)c1ccc(NC(=O)CCCn2nc([N+](=O)[O-])cc2C)cc1	9.41% (inactive)
CCOC(=O)c1ccc(NC(=O)CSc2nnc(CNC(=O)c3ccc(OC)cc3)n2C)cc1	-5.59% (inactive)
CC(C)C(=O)N1c2ncnn2C(c2ccc(Cl)cc2)CC1c1ccccc1 (stereo unspecified)	-5.15% (inactive)
CC(C)(C)C(=O)Nc1ccc(C(=O)Nc2ccc(O)cc2C(=O)O)cc1	13.9% (inactive)
Cc1ccc(NC(=O)CSc2nnc(-c3cnccn3)n2Cc2ccco2)cc1C	-1.17% (inactive)
N#Cc1ccc(C(=O)N2CCN(c3cc(-c4ccccc4)[nH]n3)CC2)cc1	-11% (inactive)
CCCCCCSc1ncnc2c1sc1nc(-c3ccccc3)c3c(c12)CC(C)(C)OC3	-0.572% (inactive)
C=C1Nc2ccccc2C(=O)N1c1cccc(NC(=O)Cc2ccc(F)cc2)c1	2.69% (inactive)
Cc1cc(N)nc2c1c(C)nn2-c1ncc(C(F)(F)F)cc1Cl	-20.8% (inactive)
Cc1ccc(S(=O)(=O)NCC(c2ccc3c(c2)CCN3C)N2CCCC2)c(C)c1 (stereo unspecified)	-0.036% (inactive)
Cc1nn(-c2ccccc2)c(C)c1S(=O)(=O)N1CCN(c2ccccn2)CC1	-7.5% (inactive)
CC(Nc1nc2ccccc2nc1NS(=O)(=O)c1cc(Cl)ccc1Cl)c1ccccc1 (stereo unspecified)	-235% (inactive)
Cc1c(-c2nn3c(-c4ccco4)nnc3s2)cccc1[N+](=O)[O-]	33.6% (active)
COC(=O)c1cccnc1-n1c(=O)c2cccnc2n(CC(=O)Nc2ccc(C)c(F)c2)c1=O	-12.4% (inactive)
CCCOc1ccc(NC(=O)c2ccc(Br)cc2)c2cccnc12	-10.2% (inactive)
COc1ccc(C(C)=O)cc1CSc1nnc(-c2ccccc2OC)n1CCc1ccccc1	5.07% (inactive)
CC(C)=CCC(O)C1=CC(=O)c2c(O)ccc(O)c2C1=O (stereo unspecified)	93.4% (active)
O=C(Cn1c(=O)n(Cc2ccc3c(c2)OCO3)c(=O)c2ccccc21)NCc1ccco1	26.3% (inactive)
Cc1ccc(-c2ncc(C(=O)Nc3ccccc3C)c(-c3ccncc3)n2)cc1	-83.7% (inactive)

Compound	inhibition
COc1ccc(C(=O)N2CCCN(c3ncccc3-c3nc(C)no3)CC2)cc1	5.18% (inactive)
Cc1ccc(CCNCc2c(C(=O)O)n(C)c3ccccc23)cc1	-5.83% (inactive)
COc1ccc(C)cc1NC(=O)Cn1c(=O)nc(N(C)c2ccccc2)c2ccccc21	20.4% (inactive)
Cc1cccc(NC(=O)Nc2ccc3c(c2)N(S(=O)(=O)c2ccccc2)CC3)c1C	-0.657% (inactive)
Cc1noc(-c2cccn(Cc3cc(F)ccc3F)c2=O)n1	29% (inactive)
Cc1oc(-c2cccc(Cl)c2)nc1Cn1c(=O)n(C(C)C)c(=O)c2ccccc21	-19% (inactive)
Cc1cc(F)ccc1NC(=O)Cc1n[nH]c(Cc2ccccc2)n1	-17.7% (inactive)
O=c1c2[nH]c3ccc(Cl)cc3c2ncn1Cc1cccnc1	-8.15% (inactive)
NCCCC(=O)N1CCC2(CC1)C(=O)NCN2C(=O)Cc1ccccc1	-0.0141% (inactive)
CC(C)Cc1cc(-c2nn3c(-c4ccccc4Cl)nnc3s2)n[nH]1	30.4% (active)
CC(=O)Nc1cccnc1-c1ccc(C(=O)Nc2ccc(C)c(C)c2)cc1	37.1% (active)
O=c1c2c(ncn2C2CCCC2)n(Cc2ccccc2)c(=O)n1Cc1ccccc1	6.37% (inactive)
COc1cccc(-c2cc(C(=O)N3CCN(c4ccc(N5CCOCC5)nn4)CC3)[nH]n2)c1	69.8% (active)
CCOc1ccc(NC(=S)Nc2ccc(Cc3ccncc3)cc2)cc1	36.8% (active)
COCCn1ccc(-c2cc(C(=O)N3CCCN(C)CC3)c3ccccn23)n1	-61% (inactive)
Cc1c(Cl)cccc1NC(=O)C[n+]1cc(-c2ccc(Cl)cc2)n2c1CCC2	10.7% (inactive)
COCCN1C[C@@]23CN(C(=O)NCc4ccccc4)C[C@@H](C[C@@H]2S1(=O)=O)O3	5.8% (inactive)
O=C(COC(=O)C1CCN(S(=O)(=O)c2c(Cl)cccc2Cl)CC1)Nc1ccc2c(c1)CCC2	15.4% (inactive)
O=C(COc1ccccc1)Nc1cnc(-c2cccc(Cl)c2)nc1	0.526% (inactive)

Compound	inhibition
Fc1cccc(Nc2nc(-c3ccncc3)nc3c2CCC3)c1	5.32% (inactive)
CN(c1ccccc1)c1nc(=O)n(CC(=O)Nc2ccc3c(c2)OCCO3)c2ccccc12	41.9% (active)
COc1ccc(NC(=O)CCC(=O)c2ccc3c(c2)OCCO3)cc1S(=O)(=O)Nc1ccc(Cl)cc1	16.3% (inactive)
O=C(Cc1nnc2c(-c3nc(C4CC4)no3)cccn12)Nc1ccccc1	11% (inactive)
c1ccc(-c2csc3ncnc(NC4CCCc5ccccc54)c23)cc1 (stereo unspecified)	-4.83% (inactive)
Cc1cccc(NC(=O)c2ccc(N3CCC(C)CC3)c([N+](=O)[O-])c2)c1C	-2.68% (inactive)
CCCN(CCC)CCNS(=O)(=O)c1ccc2c(c1)NC(=O)CCS2	-7.06% (inactive)
COc1ccc(N(CC(=O)N2CCc3ccccc32)S(=O)(=O)c2ccccc2)cc1	-2% (inactive)
O=C(NCCc1ccccc1)c1ccc2c(=O)n(Cc3ccco3)c(=O)n(Cc3cccc([N+](=O)[O-])c3)c2c1	73.4% (active)
O=C(CCc1nnc2n(Cc3ccc(Cl)cc3)c(=O)c3ccccc3n12)NCCN1CCOCC1	-1.7% (inactive)
CCCCOc1ccc(C(=O)Nc2ccc3c(c2)CCC(=O)N3CCC)cc1	84.6% (active)
Cc1nc(SCC#N)c2oc3ccccc3c2n1	-1.32% (inactive)
COC(=O)COc1cccc2c(=O)n(CC(=O)N3CCc4ccccc43)ccc12	36% (active)
CC(C)(C)c1ccc(C(=O)Nc2cccc(-c3nc4ncccc4o3)c2)cc1	2.33% (inactive)
O=C(c1ccccc1)N1CCC2(CC1)OCCCO2	4.41% (inactive)
CS(=O)(=O)c1ccc(Oc2ncc(-c3cccs3)cn2)cc1	3.89% (inactive)
O[C@@H]1C[C@H]2CN(Cc3ccc(F)cc3)[C@H](Cc3ccccc3)CN2C1	2.96% (inactive)
COc1ccc(N(Cc2cc(=O)[nH]c3ccccc23)C(=O)c2ccc(Cl)cc2)cc1	9.24% (inactive)
